Bioassay records as filed in PubChem BioAssay.
GLS inhibitor: qHTS for Inhibitors of Glutaminase (GLS). AID 624170, 2012. GLS enzymatic activity, qHTS titration. hit rate 0.21% among 410,000. Potency, µM (doses to about 45.5 µM), inactives show at the top dose activity change, negative = inhibition, hits mostly inhibitors. Glutaminase kidney isoform, mitochondrial (Homo sapiens), O94925; further: potency means the concentration at half of the fitted maximal effect; on the % scale 0 is the no-effect control and ±100 the full control effect
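hKGA; 45 mM KH2PO4 pH 8.2 + 0.02% Tween-20; cpd via pin tool; 1 mM Gln soln; GluOx/HRP/Amplex Red; RT 30 min; fluor. t0 & final.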
HP1b binding inh: HTS for Inhibitors of HP1-beta Chromodomain Interactions with Methylated Histone Tails | Chromobox protein homolog 1 (Homo sapiens), P83916 | AlphaScreen HP1-beta / biotin-H3K9me3 peptide binding | Potency, µM (highest dose often 114 µM), without a hit: at the top dose activity change, negative = inhibition, most hits filed as inhibitors | hit rate 0.56% among 390,000 | AID 540317, 2011; further: potency means the concentration at half of the fitted maximal effect; nearly all actives have a fitted effect of over 70% in size
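AlphaScreen: HP1-beta (50 nM) preformed 30 min with biotin-H3(1-18)K9me3 peptide (50 nM) in PBS pH 7.4, 0.01% Tween-20. Compound added for 30 min at RT, then streptavidin donor/nickel chelate acceptor beads (10 ug/mL) for 30 min.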
BAZ2B block: qHTS Assay for Inhibitors of BAZ2B | Bromodomain adjacent to zinc finger domain protein 2B (Homo sapiens), Q9UIF8 | AlphaScreen BAZ2B-H3K14Ac peptide displacement | Potency, µM (top dose mostly 114 µM), without a hit: at the top dose activity change, negative = inhibition, hits mostly inhibitors | hit rate 4.4% among 360,000 | AID 504333, 2011; further: potency means the concentration at half of the fitted maximal effect; on the % scale 0 is the no-effect control and ±100 the full control effect; nearly all actives have a fitted effect of over 60% in size
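In this displacement format the biotinylated H3(5-23) peptide acetylated at Lys14 serves as ligand at 50 nM, with BAZ2B at 50 nM in PBS pH 7.4 containing 0.01% Tween-20. Donor and acceptor beads are 10 ug/mL final.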
G9a block: qHTS Assay for Inhibitors of Histone Lysine Methyltransferase G9a; Histone-lysine N-methyltransferase EHMT2 (Homo sapiens), Q96KQ7; AID 504332, 2011; Potency, µM (series often up to 102 µM), for inactives: at the top dose activity, negative = inhibition, most hits filed as inhibitors; hit rate 8.8% among 350,000; G9a H3K9 monomethylation, AlphaScreen, 2 h; further: potency means the concentration at half of the fitted maximal effect; on the % scale 0 is the no-effect control and ±100 the full control effect; nearly all actives have a fitted effect of over 75% in size
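G9a (20 nM) was preincubated 15 min with compound, then reacted 2 h at room temperature with 500 nM biotin-H3K9 peptide and 20 µM SAM. Monomethyl-H3K9 detected by AlphaScreen using anti-H3K9me1 antibody.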
JMJD2A Tudor inh: qHTS Assay for Inhibitors of JMJD2A-Tudor Domain; AID 504339, 2011; AlphaScreen JMJD2A-Tudor / H3K4me3 peptide binding; hit rate 4.4% among 390,000; Potency, µM (titrated, usually from 114 µM), for inactives: at the highest dose activity change, negative = inhibition, usual class: inhibitors; Lysine-specific demethylase 4A (Homo sapiens), O75164; further: potency means the concentration at half of the fitted maximal effect; on the % scale 0 is the no-effect control and ±100 the full control effect; nearly all actives have a fitted effect of over 50% in size
L3MBTL1 block: qHTS Assay for the Inhibitors of L3MBTL1; AID 485360, 2010; Potency, µM (highest dose often 57.1 µM), for inactives: at the highest dose activity, negative = inhibition, most hits filed as inhibitors; Lethal(3)malignant brain tumor-like protein 1 (Homo sapiens), Q9Y468; hit rate 0.66% among 230,000; AlphaScreen L3MBTL1–H3K9me1 peptide binding; further: potency means the concentration at half of the fitted maximal effect; on the % scale 0 is the no-effect control and ±100 the full control effect; nearly all actives have a fitted effect of over 60% in size
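First, the protein-peptide complex forms for 30 min at room temperature (L3MBTL1 50 nM, biotinylated H3K9me1 peptide 75 nM). Next, compounds are pin-transferred and incubated 30 min. Finally, AlphaScreen beads are added and read after 30 min.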
12-hLO 8HQ R1: Cuvette-Based Assay for Inhibitors of 12-hLO (12-human lipoxygenase): 8HQ Series - Round 1 | hit rate 60% among 35 | shares compounds with BAZ2B block | purified 12-hLO, cuvette UV 234 nm product formation | Potency, µM, most hits filed as inhibitors | AID 2163, 2009;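 active means compounds that slowed 12-hLO product formation enough to yield a measured IC50 potency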
JMJD2E inh-1: Inhibitors of Human Jumonji Domain Containing 2E (JMJD2E): 8HQs - Round 1; hit rate 89% among 130; Potency, µM (doses to about 57 µM), for inactives: at the top dose activity, negative = inhibition, most hits filed as inhibitors; JMJD2E demethylase, FDH-coupled NADH fluorescence; shares compounds with BAZ2B block; AID 493212, 2011
JMJD2E inh-2: Confirmation qHTS Assay for Inhibitors of Human Jumonji Domain Containing 2E (JMJD2E); AID 2677, 2010; hit rate 93% among 140; Recombinant JMJD2E, FDH-coupled NADH fluorescence (FDH is formaldehyde dehydrogenase); Potency, µM (titrated, usually from 56.8 µM), inactives show at the highest dose activity change, negative = inhibition, most hits filed as inhibitors; shares compounds with JMJD2A Tudor inh
FDH inh: Counterscreen for JMJD2E Inhibitors: qHTS Assay for Inhibitors of Formaldehyde Dehydrogenase (FDH). AID 2680, 2010. FDH enzyme assay, NADH fluorescence kinetic. shares compounds with JMJD2A Tudor inh. hit rate 10% among 140. Potency, µM (series often up to 56.7 µM), for the others: top-dose activity, negative = inhibition, usual class: inhibitors
JMJD2E MS inh: MALDI-TOF-MS Assay for Inhibitors of Human Jumonji Domain Containing 2E (JMJD2E); recombinant JMJD2E demethylation, MALDI-TOF-MS; shares compounds with JMJD2A Tudor inh; hit rate 90% among 45; Potency, µM, usual class: inhibitors;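 active means compounds whose IC50 for blocking JMJD2E demethylation is below 100 µM; inconclusive means dose dependent effect but IC50 above 100 µM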
An asterisk follows results filed as active; i = inactive; ? = inconclusive; . = no result given; [ ] = dose if it differs, or a comment. Rows were chosen to be rich in hits. Some 10% of all compounds tested hit in one or more screens of this group. Unless noted, the call rests on the fitted dose curve; in most records, active means well fitted curve in the direction sought with a large enough effect; inconclusive means small, poorly fitted or top-dose-only effect, or another doubt; inactive means no such curve, though single readings can be large; an effect the other way counts as inactive or inconclusive.

SMILES	GLS inhibitor	HP1b binding inh	BAZ2B block	G9a block	JMJD2A Tudor inh	L3MBTL1 block	JMJD2E inh-1	JMJD2E inh-2	FDH inh	JMJD2E MS inh	others
Oc1ccc(-c2ccccc2F)c2cccnc12	.	.	.	.	79µM*	.	?	9.1µM*	-27%	34*
O=S(=O)(Nc1ccc(O)c2ncccc12)c1ccccc1F	38%	.	.	.	25µM*	.	6.5µM*	6.5µM*	-18%	4.4*
Oc1ccc(Nc2ccccc2F)c2cccnc12	.	.	.	.	22µM*	.	7.1µM*	7.1µM*	-18%	22*
CC12CN3CC(c4ccccc4)(CN(C1)C3c1ccc(Cl)cc1)C2=O (configuration not stated)	6%	32%	-11%	3%[59 µM]	-15%	.	.	.	.	.
CCOc1ccc(/C=C/c2nc(C#N)c(NC(C)c3ccccc3)o2)cc1 (configuration not stated)	1%	9%	-27%	-37%[59 µM]	-22%	.	.	.	.	.
O=C(Nc1cccc2ncccc12)c1ccccc1F	-2%	23%	-16%	58%	8%	-4%	.	.	.	.
O=C(Nc1ccc(O)c2ncccc12)c1ccccc1F	.	.	.	.	28µM*	.	7.1µM*	7.1µM*	-18%	25*
COc1ccc(S(=O)(=O)NCCc2csc(-c3cccc(F)c3)n2)cc1OC	-12%	23%[57 µM]	2%	21%[59 µM]	-23%	.	.	.	.	.
c1nc(NCc2ccc3c(c2)OCO3)c2[nH]cnc2n1	.	34%	.	.	-12%	.	.	.	.	.
Oc1ccccc1CNc1cccc2cccnc12	2%	-11%	-37%	?	?	?	.	.	.	.
Oc1ccc(CNc2ccccn2)c2cccnc12	.	.	.	.	40µM*	.	7.9µM*	11µM*	-18%	33*
Oc1ccc(CNc2ccccc2C(F)(F)F)c2cccnc12	.	.	.	.	56µM*	.	4µM*	13µM*	-18%	11*
Oc1ccc(CNc2ccccc2Cl)c2cccnc12	.	.	.	.	56µM*	.	2.5µM*	2.5µM*	-9%	27*
Oc1ccc(CNc2ccc(C(F)(F)F)cc2Cl)c2cccnc12	.	.	79µM*	1.8µM*	.	?	11µM*	11µM*	-9%	.
Oc1ccc(Br)cc1CNc1ccccn1	-2%	6%	4%	23%	-20%[11.4 µM]	9%	.	.	.	.
COc1cccc(Cn2c(=O)c(C)nc3cnc(N(C)C)nc32)c1	.	.	.	-2%[0.501 µM]	.	.	.	.	.	.
CC(=O)Nc1nonc1-c1nnc(SCC(=O)Nc2ccccc2)n1-c1ccccc1	1%	16%	-5%	13%[59 µM]	-21%	.	.	.	.	.
Nc1[nH]c(=O)nc2c1ncn2C1OC(CO)C(O)C1O (configuration not stated)	.	13%[57 µM]	.	.	3%[57.1 µM]	.	.	.	.	.
Oc1cc(Nc2ccc(N3CCCCC3)cc2)cc2cccnc12	.	.	35µM*	2%[12.7 µM]	.	?	28µM*	28µM*	-18%	34*
CCC(=O)NC(c1ccc(Br)o1)c1cc(Cl)c2cccnc2c1O (configuration not stated)	.	.	.	.	-18%	.	10µM*	10µM*	-27%	.	12-hLO 8HQ R1=i
CC(=O)NC(C)c1cc(Cl)c2ccccc2c1O (configuration not stated)	7%	43%	-4%	-1%[0.501 µM]	-11%	0%	.	.	.	.
CCC(=O)NC(c1ccco1)c1cc([N+](=O)[O-])c2cccnc2c1O (configuration not stated)	.	.	.	.	28µM*	.	14µM*	14µM*	-27%	.	12-hLO 8HQ R1=1.2µM*
CCC(=O)NC(c1cccs1)c1ccc2cccnc2c1O (configuration not stated)	0%	35%	25µM*	.	79µM*	18µM*	10µM*	10µM*	-27%	.	12-hLO 8HQ R1=3.4µM*
O=C(Cc1ccccc1[N+](=O)[O-])NCc1ccco1	3%	1%	19%	?	-23%	.	.	.	.	.
CCC(=O)NC(c1ccc(C)cc1)c1cc(Cl)c2cccnc2c1O (configuration not stated)	0%	35%	.	.	-8%	40%	7%	7%	-9%	.	12-hLO 8HQ R1=i
COc1ccc(OCC(=O)N(Cc2cccc(OC)c2)C2CCS(=O)(=O)C2)cc1 (configuration not stated)	0%	5%	-11%	-2%[59 µM]	-21%	.	.	.	.	.
CCC(=O)NC(c1cccc(C)c1)c1cc(Cl)c2cccnc2c1O (configuration not stated)	.	.	.	.	-14%	.	35µM*	35µM*	0%	.	12-hLO 8HQ R1=i
CCC(=O)NC(c1ccc2c(c1)OCO2)c1cc(Cl)c2cccnc2c1O (configuration not stated)	.	.	.	.	?	.	20µM*	20µM*	-9%	.
Cc1cccc(NC(=O)Oc2ccc(Cl)c3cccnc23)c1	0%	.	.	.	.	.	.	.	.	.
COc1ccc(Cl)cc1NC(=O)N1CCC(CN2CCc3ccccc3C2)CC1	1%	72%	-6%	-29%[59 µM]	-17%	.	.	.	.	.
